# PubChem BioAssay (NCATS)
# “And” between values parts separate entries of the source, which are not always exact repeats. Equal values may be shown once. Results filed as inconclusive are left out. The source made the active and inactive calls. Unless noted, calls follow the shape of the dose curve; as a rule, active = well fitted curve in the direction sought with a large enough effect; inconclusive = small, poorly fitted or top-dose-only effect, or another doubt; inactive = no such curve, though single readings can be large; an effect the other way counts as inactive or inconclusive.
# Legend:
# [1] = molecular target: Rap guanine nucleotide exchange factor 3 (Homo sapiens) (UniProt O95398); assay: Confirmatory qHTS for agonist of cAMP-regulated guanine nucleotide exchange factor 3 (EPAC1) (AID 1645881); also: nearly all actives have a fitted effect of over 75% in size; also: potency is read from the fitted curve at half-maximal effect
# [2] = molecular target: Rap guanine nucleotide exchange factor 4 (Homo sapiens) (UniProt Q8WZA2); assay: Confirmatory qHTS for agonist of cAMP-regulated guanine nucleotide exchange factor 4 (EPAC2) (AID 1645884);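 also: nucleotide exchange releases bodipy-GDP from Rap1 and this lowers its fluorescence; nearly all actives have a fitted effect of over 65% in size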; also: potency is read from the fitted curve at half-maximal effect
# [3] = molecular target: Rap guanine nucleotide exchange factor 4 (Homo sapiens) (UniProt Q8WZA2); assay: Confirmatory qHTS for antagonist of cAMP-regulated guanine nucleotide exchange factor 4 (EPAC2) (AID 1645885); also: nearly all actives have a fitted effect of over 25% in size; also: potency is read from the fitted curve at half-maximal effect; as to activity change, negative = inhibition: % is scaled to controls: 0 for no effect and ±100 for the full control effect
# [4] = molecular target: Rap guanine nucleotide exchange factor 3 (Homo sapiens) (UniProt O95398); assay: Counterscreen qHTS for antagonist of cAMP-regulated guanine nucleotide exchange factor 3 (EPAC1) (AID 1645888); also: % of control where 0% means no effect
# Summary of the method: (§1)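 Measured: fluorescence of BODIPY-GDP bound to Rap1B, which falls as exchange proceeds. Conditions include 50 uM competing GDP, 5 and 30 min reads, and a later cAMP challenge for antagonist detection.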
# [5] = molecular target: Rap guanine nucleotide exchange factor 3 (Homo sapiens) (UniProt O95398); assay: Counterscreen qHTS for agonist of cAMP-regulated guanine nucleotide exchange factor 3 (EPAC1) (AID 1645889); also: % of control where 0% means no effect; nearly all actives have a fitted effect of over 40% in size
# Summary of the method: as §1
# [6] = molecular target: Catechol O-methyltransferase (Homo sapiens) (UniProt P21964); assay: Confirmatory Screen for Target Class Profiling of Small Molecule Inhibitors of Methyltransferases (AID 1745852; calls by dose curve; also: potency is read from the fitted curve at half-maximal effect; as to activity change, negative = inhibition: % is scaled to controls: 0 for no effect and ±100 for the full control effect); conditions: MTase-Glo luminescence, SAH detection, recombinant enzyme; measured here: COMT max response; stronger effect = lower value
# [7] = molecular target: Guanidinoacetate N-methyltransferase (Homo sapiens) (UniProt Q14353); assay: as above; conditions: MTase-Glo luminescence, SAH detection, recombinant enzyme; activity change, negative = inhibition: at 57.3 µM (top of the series)
# [8] = molecular target: Rap guanine nucleotide exchange factor 3 (Homo sapiens) (UniProt O95398); assay: Confirmatory qHTS for antagonist of cAMP-regulated guanine nucleotide exchange factor 3 (EPAC1) (AID 1645880); also: nearly all actives have a fitted effect of over 55% in size; also: potency is read from the fitted curve at half-maximal effect
# Summary of the method: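 Released BODIPY-GDP fluoresces less than Rap1-bound BODIPY-GDP; the signal is followed at 480/540 nm at 5-min intervals over 30 min, after 5 min at room temperature. Reactions contain 100 nM EPAC1, 250 nM RAP1B-BODIPY-GDP and 50 uM GDP; results are normalized to ATA and DMSO.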
# [9] = Primary qHTS for inhibitors of nuclear receptor binding SET domain protein 2 (NSD2) in an RCH-ACV wild type WT cells (2C) (AID 1645877); also: nearly all actives have a fitted effect of over 70% in size; also: potency is read from the fitted curve at half-maximal effect
# [10] = Primary qHTS for inhibitors of nuclear receptor binding SET domain protein 2 (NSD2) in an isogenic RCH-ACV NSD2 p.E1099K mutant (9B) (AID 1645876); also: nearly all actives have a fitted effect of over 70% in size; also: potency is read from the fitted curve at half-maximal effect
# Sequence of Catechol O-methyltransferase (Homo sapiens) (P21964 whole entry, looked up): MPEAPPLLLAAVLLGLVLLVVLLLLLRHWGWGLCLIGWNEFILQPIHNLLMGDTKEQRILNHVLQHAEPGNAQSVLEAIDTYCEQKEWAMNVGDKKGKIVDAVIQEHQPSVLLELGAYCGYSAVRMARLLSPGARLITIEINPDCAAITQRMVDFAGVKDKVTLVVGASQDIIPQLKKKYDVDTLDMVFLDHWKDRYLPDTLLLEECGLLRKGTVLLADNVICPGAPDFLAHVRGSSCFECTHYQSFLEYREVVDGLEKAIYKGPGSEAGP
# Sequence of Rap guanine nucleotide exchange factor 3 (Homo sapiens) (O95398 whole entry, looked up): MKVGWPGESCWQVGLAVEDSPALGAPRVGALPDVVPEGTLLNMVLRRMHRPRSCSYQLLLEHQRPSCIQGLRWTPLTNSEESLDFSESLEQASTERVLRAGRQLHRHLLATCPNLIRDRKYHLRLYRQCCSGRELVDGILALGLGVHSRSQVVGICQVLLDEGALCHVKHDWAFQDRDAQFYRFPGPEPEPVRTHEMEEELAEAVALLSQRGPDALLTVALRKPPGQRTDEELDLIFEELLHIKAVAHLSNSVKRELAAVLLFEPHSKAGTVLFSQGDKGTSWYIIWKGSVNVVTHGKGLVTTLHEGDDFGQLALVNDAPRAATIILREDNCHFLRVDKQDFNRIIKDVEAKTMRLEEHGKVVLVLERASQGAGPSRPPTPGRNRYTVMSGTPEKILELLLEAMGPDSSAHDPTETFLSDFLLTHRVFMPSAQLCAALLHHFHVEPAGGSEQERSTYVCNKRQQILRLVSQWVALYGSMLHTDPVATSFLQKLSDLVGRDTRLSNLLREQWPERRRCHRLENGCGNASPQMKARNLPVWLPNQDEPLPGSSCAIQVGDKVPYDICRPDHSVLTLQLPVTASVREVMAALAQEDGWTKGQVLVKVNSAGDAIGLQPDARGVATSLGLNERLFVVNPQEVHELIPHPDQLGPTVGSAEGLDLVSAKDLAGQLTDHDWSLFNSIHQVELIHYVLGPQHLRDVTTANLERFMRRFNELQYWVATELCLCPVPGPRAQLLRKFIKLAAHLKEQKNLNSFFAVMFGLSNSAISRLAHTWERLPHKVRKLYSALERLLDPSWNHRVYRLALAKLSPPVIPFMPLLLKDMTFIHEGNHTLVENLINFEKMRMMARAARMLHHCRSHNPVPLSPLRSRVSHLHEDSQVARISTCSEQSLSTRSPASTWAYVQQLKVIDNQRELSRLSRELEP
# Sequence of Rap guanine nucleotide exchange factor 4 (Homo sapiens) (Q8WZA2 whole entry, looked up): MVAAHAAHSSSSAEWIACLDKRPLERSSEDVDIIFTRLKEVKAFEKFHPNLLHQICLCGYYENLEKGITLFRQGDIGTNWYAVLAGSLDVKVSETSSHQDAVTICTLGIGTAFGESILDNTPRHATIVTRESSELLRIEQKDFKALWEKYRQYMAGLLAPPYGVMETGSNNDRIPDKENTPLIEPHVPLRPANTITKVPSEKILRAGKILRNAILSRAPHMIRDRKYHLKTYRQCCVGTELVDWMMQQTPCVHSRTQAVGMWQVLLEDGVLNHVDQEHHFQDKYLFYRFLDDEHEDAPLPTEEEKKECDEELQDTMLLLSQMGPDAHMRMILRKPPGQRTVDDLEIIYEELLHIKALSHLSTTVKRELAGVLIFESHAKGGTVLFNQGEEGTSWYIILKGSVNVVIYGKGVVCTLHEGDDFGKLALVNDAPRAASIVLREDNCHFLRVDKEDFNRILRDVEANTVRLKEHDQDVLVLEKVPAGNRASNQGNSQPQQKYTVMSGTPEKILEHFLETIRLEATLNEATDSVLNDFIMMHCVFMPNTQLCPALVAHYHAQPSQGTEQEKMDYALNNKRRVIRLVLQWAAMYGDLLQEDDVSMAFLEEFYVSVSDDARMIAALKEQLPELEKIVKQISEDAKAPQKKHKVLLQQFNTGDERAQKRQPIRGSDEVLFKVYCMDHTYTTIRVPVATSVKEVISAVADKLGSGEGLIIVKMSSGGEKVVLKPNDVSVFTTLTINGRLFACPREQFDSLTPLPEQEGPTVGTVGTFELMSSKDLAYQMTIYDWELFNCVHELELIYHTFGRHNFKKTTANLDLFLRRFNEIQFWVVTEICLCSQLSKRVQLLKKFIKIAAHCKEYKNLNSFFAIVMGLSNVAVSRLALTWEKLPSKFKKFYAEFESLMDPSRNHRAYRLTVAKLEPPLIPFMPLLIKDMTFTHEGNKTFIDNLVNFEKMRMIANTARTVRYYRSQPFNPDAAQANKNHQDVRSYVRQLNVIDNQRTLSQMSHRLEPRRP
smiles,measurement,setting,value
CC(C)(CO)Cc1cc(C(C)(C)C)c(O)c(C(C)(C)C)c1,Potency,[1],inactive
same,Potency,[2],inactive
same,Potency,[3],49.4 µM (active)
COC(=O)C1=C(C)NC(C)=C([N+](=O)[O-])C1c1ccccc1C(F)(F)F (stereo not drawn),Potency,[1],inactive
same,Potency,[2],inactive
same,Potency,[3],inactive
same,outcome,[4],inactive
same,outcome,[5],inactive
CCCC[C@@]1(C2CCCC2)Cc2cc(OCC(=O)O)c(Cl)c(Cl)c2C1=O,Potency,[1],inactive
same,Potency,[2],inactive
same,Potency,[3],6.01 µM (active) and 3.5 µM (active)
same,outcome,[4],inactive
same,outcome,[5],inactive
same,activity,[6],8.39%
same,"activity change, negative = inhibition",[7],7.65%
CC(/C=C/c1cccc(Oc2ccc(F)cc2)c1)N(O)C(N)=O (stereo not drawn),Potency,[8],inactive
same,Potency,[1],inactive
same,Potency,[2],inactive
same,Potency,[3],44.1 µM (active)
C[C@](Cc1ccc(O)c(O)c1)(NN)C(=O)O,activity,[6],156%
same,"activity change, negative = inhibition",[7],0.684%
O=C1Nc2ccc(I)cc2/C1=C/c1cc(Br)c(O)c(Br)c1,Potency,[9],inactive
same,Potency,[8],19.8 µM (active)
same,Potency,[1],inactive
same,Potency,[2],inactive
same,Potency,[3],35 µM (active)
CC1=C(/C=C/C(C)=C/C=C/C(C)=C\C(=O)O)C(C)(C)CCC1,Potency,[10],inactive
same,Potency,[9],inactive
COc1cc(/C=C(\C#N)C(=O)c2ccc(O)c(O)c2)cc(I)c1O,activity,[6],13.9%
same,Potency,[7],24.3 µM (active)
CN(C)C(=O)/N=N/C(=O)N(C)C,activity,[6],-3.94%
same,"activity change, negative = inhibition",[7],0.919%
N#Cc1cc([N+](=O)[O-])c2sc(C(N)=O)[n+]([O-])c2c1,Potency,[10],8.2 µM (active)
same,Potency,[9],10.3 µM (active)
CN(C)S(=O)(=O)c1ccc2c(c1)/C(=C/c1cc3c([nH]1)CCCC3)C(=O)N2,Potency,[9],2.59 µM (active)
Fc1ccc(CN(C2=NCCN2)c2c(Cl)cccc2Cl)cc1,activity,[6],-2.41%
same,"activity change, negative = inhibition",[7],6.96%
Nc1ncnc2c1nc(Sc1ccc(Cl)cc1)n2[C@H]1OC2COP(=O)(O)O[C@@H]2C1O (stereo partly drawn),Potency,[8],0.789 µM (active)
same,Potency,[1],998 nM (active)
same,Potency,[2],1.77 µM (active)
same,Potency,[3],1.97 µM (active)
COc1ccc(CCn2nnnc2C2(c3ccc(C)cc3)CC2)cc1,Potency,[8],inactive
same,Potency,[1],inactive
Nc1ncnc2c1nc(Br)n2C1OC2COP(=O)(O)O[C@@H]2C1O (stereo partly drawn),Potency,[8],3.14 µM (active)
same,Potency,[1],4.46 µM (active) and 3.97 µM (active)
same,Potency,[2],3.54 µM (active) and 3.16 µM (active)
same,Potency,[3],5.55 µM (active) and 3.93 µM (active)
CCCC(=O)NCCc1c2n(c3ccc(OC)cc13)CCCc1ccccc1-2,Potency,[8],inactive
same,Potency,[1],inactive
same,Potency,[2],inactive
same,Potency,[3],7.84 µM (active)
CCCc1c(OCCCOc2ccc(OCC(=O)O)cc2)ccc(C(C)=O)c1O,Potency,[9],inactive
same,Potency,[1],inactive
same,Potency,[2],inactive
same,Potency,[3],15.6 µM (active)
same,outcome,[4],inactive
same,outcome,[5],inactive
same,activity,[6],14.3%
same,"activity change, negative = inhibition",[7],1.18%
c1ccc(C(NCc2cccnc2)(c2ccccc2)c2ccccc2)cc1,Potency,[8],inactive
same,Potency,[1],inactive
same,Potency,[3],1.11 µM (active)
CC(=O)NCCc1c[nH]c2ccc(O)cc12,Potency,[10],inactive
C[C@@]1(C2CCCC2)Cc2cc(OCC(=O)O)c(Cl)c(Cl)c2C1=O,Potency,[8],inactive
same,Potency,[1],inactive
same,Potency,[2],inactive
same,Potency,[3],17.5 µM (active)
same,activity,[6],5.42%
same,"activity change, negative = inhibition",[7],7.12%
C[C@H](NC(=O)/C(C#N)=C/c1ccc(O)c(O)c1)c1ccccc1,Potency,[1],inactive
same,Potency,[2],inactive
same,Potency,[3],inactive
same,activity,[6],72.5%
same,"activity change, negative = inhibition",[7],2.74%
Nc1ncnc2c1c(-c1ccc(Oc3ccccc3)cc1)cn2C1CCCC1,Potency,[10],1.64 µM (active)
same,Potency,[9],2.59 µM (active)
CC(=O)N[C@@H](Cc1c[nH]c2ccccc12)C(=O)OCc1cc(C(F)(F)F)cc(C(F)(F)F)c1,Potency,[1],inactive
same,Potency,[2],inactive
same,Potency,[3],35 µM (active)
COc1cc(/C=C(\C#N)C(=O)Nc2nnc(C(F)(F)F)s2)ccc1OCc1ccc(C(F)(F)F)cc1C(F)(F)F,Potency,[10],inactive
same,Potency,[9],inactive
O=C1Cc2c([nH]c3ccc(Br)cc23)-c2ccccc2N1,Potency,[10],6.51 µM (active)
same,Potency,[9],5.8 µM (active)
C=CCN1CCc2c(cc(O)c(O)c2Cl)C(c2ccccc2)C1 (stereo not drawn),activity,[6],72.4%
same,"activity change, negative = inhibition",[7],5.83%
NC/C=C\C(=O)O,activity,[6],-3.77%
same,"activity change, negative = inhibition",[7],4.36%
NS(=O)(=O)c1cccc2c1c([N+](=O)[O-])cc1nc(O)c(O)nc12,activity,[6],-92.9%
same,"activity change, negative = inhibition",[7],0.0632%
NCC(O)C1CCCCCCC1 (stereo not drawn),activity,[6],-3.91%
same,"activity change, negative = inhibition",[7],2.24%
O=C(O)C1=CC(=C(c2ccc(O)c(C(=O)O)c2)c2ccc(O)c(C(=O)O)c2)C=CC1=O,activity,[6],-24.2%
same,Potency,[7],24.3 µM (active)
CC(O)C(O)[C@H]1CNc2nc(N)[nH]c(=O)c2N1 (stereo partly drawn),activity,[6],-9.57%
same,"activity change, negative = inhibition",[7],4.12%
C=CCN1CCc2cc(O)c(O)cc2C(c2ccccc2)C1 (stereo not drawn),activity,[6],101%
same,"activity change, negative = inhibition",[7],8.51%
O=C(O)/C=C/c1ccc(O)c(O)c1,activity,[6],150%
same,"activity change, negative = inhibition",[7],0.674%
CCN(CC)CCCCCCCCOC(=O)c1cc(OC)c(OC)c(OC)c1,activity,[6],8.45%
same,"activity change, negative = inhibition",[7],4.66%
N#C/C(=C\c1ccc(O)c(O)c1)C(=O)NCCCNC(=O)/C(C#N)=C/c1ccc(O)c(O)c1,activity,[6],-50.9%
same,Potency,[7],4.85 µM (active)
N=C(N)SCCc1cnc[nH]1,activity,[6],-3.06%
same,"activity change, negative = inhibition",[7],-1.52%
O=C(O)Cc1ccc(O)c(O)c1,activity,[6],122%
same,"activity change, negative = inhibition",[7],5.19%
C=CCN1CCc2c(cc(O)c(O)c2Br)[C@@H](c2ccccc2)C1,activity,[6],62%
same,"activity change, negative = inhibition",[7],5.44%
CN1Cc2sccc2C(c2ccc(O)c(O)c2)C1 (stereo not drawn),activity,[6],138%
same,"activity change, negative = inhibition",[7],1.26%
Clc1nccc2c1ccc1ccccc12,activity,[6],4.56%
same,"activity change, negative = inhibition",[7],3.35%
CC1CCN=C(N)S1 (stereo not drawn),activity,[6],4.68%
same,"activity change, negative = inhibition",[7],0.929%
CC[C@@H]1Cc2cc(O)ccc2C2=C1c1ccc(O)cc1C[C@H]2CC,activity,[6],9.67%
same,Potency,[7],43.2 µM (active)
Cn1c(=O)c2[nH]c(-c3ccc(S(=O)(=O)O)cc3)nc2n(C)c1=O,activity,[6],-8.67%
same,"activity change, negative = inhibition",[7],1.75%
Nc1ccc2c3c(cccc13)C(=O)NC2=O,activity,[6],1.42%
same,"activity change, negative = inhibition",[7],4.2%
Brc1c(Br)c(Br)c2[nH]cnc2c1Br,activity,[6],-26.1%
same,Potency,[7],27.3 µM (active)
Oc1cc(O)c2c(c1)O[C@H](c1ccc(O)c(O)c1)[C@@H](O)C2,activity,[6],171%
same,"activity change, negative = inhibition",[7],4.5%
CNCCc1cnc(CCC(c2ccccc2)c2ccccc2)[nH]1,activity,[6],-11%
same,"activity change, negative = inhibition",[7],3.35%
N#C/C(=C\c1ccc(O)c(O)c1)C(=O)NCCc1ccccc1,activity,[6],85.9%
same,Potency,[7],0.432 µM (active)
O=c1[nH]ccc2c(O)cccc12,activity,[6],1.23%
same,"activity change, negative = inhibition",[7],2.16%
CCCc1c(-c2ccc(O)cc2)nn(-c2ccc(O)cc2)c1-c1ccc(O)cc1,activity,[6],-7.84%
same,Potency,[7],43.2 µM (active)
